The whole screen tested about 310,000 compounds, of which about 14,000 (4.5%) showed an effect of 50% or more. Effects have a minus sign here. This is one part of a sample in which strong results are shown more often than they occur.
Each compound was assayed against human ether-à-go-go-related gene (hERG) potassium channel (human, UniProt Q12809) (assay: primary screen, population patch clamp on CHO cells stably expressing hERG; higher = less effect of the substance).
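Further: peak tail current of the secondary pulse compared with the same well before compound.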

Sequence of human ether-à-go-go-related gene (hERG) potassium channel (Q12809 whole entry, looked up): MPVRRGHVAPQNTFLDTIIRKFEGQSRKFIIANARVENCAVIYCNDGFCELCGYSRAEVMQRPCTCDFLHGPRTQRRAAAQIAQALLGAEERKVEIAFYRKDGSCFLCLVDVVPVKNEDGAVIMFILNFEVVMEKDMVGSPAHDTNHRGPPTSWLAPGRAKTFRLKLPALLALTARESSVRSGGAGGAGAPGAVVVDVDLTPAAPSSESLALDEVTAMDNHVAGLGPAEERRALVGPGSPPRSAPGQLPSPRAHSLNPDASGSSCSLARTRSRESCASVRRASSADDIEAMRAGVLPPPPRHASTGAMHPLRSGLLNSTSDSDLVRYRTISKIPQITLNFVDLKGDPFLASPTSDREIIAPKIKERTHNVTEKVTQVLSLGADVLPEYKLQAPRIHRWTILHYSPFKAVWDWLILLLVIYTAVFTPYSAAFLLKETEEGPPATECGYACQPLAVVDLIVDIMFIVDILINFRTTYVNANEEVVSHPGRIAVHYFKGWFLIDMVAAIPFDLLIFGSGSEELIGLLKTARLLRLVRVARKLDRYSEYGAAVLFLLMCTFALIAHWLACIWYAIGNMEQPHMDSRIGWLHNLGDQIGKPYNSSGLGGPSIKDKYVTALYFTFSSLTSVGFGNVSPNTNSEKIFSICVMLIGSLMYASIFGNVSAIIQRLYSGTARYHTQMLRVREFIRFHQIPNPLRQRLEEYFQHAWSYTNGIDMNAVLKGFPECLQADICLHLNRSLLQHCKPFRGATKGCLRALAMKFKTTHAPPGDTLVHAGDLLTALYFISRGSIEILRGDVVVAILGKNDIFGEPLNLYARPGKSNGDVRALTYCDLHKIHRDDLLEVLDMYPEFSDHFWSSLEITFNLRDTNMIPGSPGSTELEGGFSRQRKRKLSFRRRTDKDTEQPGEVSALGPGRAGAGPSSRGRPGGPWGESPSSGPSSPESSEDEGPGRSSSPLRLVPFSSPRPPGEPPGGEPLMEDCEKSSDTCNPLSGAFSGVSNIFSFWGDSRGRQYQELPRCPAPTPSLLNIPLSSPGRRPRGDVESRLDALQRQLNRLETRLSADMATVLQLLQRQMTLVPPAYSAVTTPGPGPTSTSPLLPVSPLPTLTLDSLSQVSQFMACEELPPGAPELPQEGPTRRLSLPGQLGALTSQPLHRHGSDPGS

| SMILES | hERG current change (%, negative = inhibition) at 10uM |
| --- | --- |
| CCNC(=O)c1cc2c(=O)n3cccc(C)c3nc2n(CCc2ccccc2)c1=N | -80.3% |
| CCCCC(=O)OCC(=O)Nc1ccc(OC(F)F)cc1 | -21.2% |
| C=C(C)c1cccc(C(C)(C)NC(=O)N2CCN(CC)CC2)c1 | 7.13% |
| CN(Cc1ccccc1)C(=O)c1ccc(NC(=O)c2ccccc2)cc1 | -59.9% |
| Cc1cccc(NC(=O)CN2CCN(C(=O)c3cncn3-c3ccc(F)cc3)CC2)c1C | -60.9% |
| COc1ccccc1CN1CCC(CNS(=O)(=O)c2cc(-c3cc(C)no3)ccc2C)CC1 | -61.3% |
| O=C(CCN1C(=O)/C(=C/c2ccco2)SC1=S)Nc1ccc(C(=O)O)c(O)c1 | 25.1% |
| COc1ccc2c(=O)c3c(=O)n(Cc4ccco4)c(-c4ccccc4)nc3oc2c1 | -32.2% |
| O=C1NCN(c2ccccc2)C12CCN(CCCC(c1ccc(F)cc1)c1ccc(F)cc1)CC2 | -75.8% |
| COc1ccc(NC(=O)CSc2nc(SC)ns2)c(OC)c1 | 2.53% |
| Cc1ccc(F)cc1NC(=O)c1ccc(NS(=O)(=O)c2ccc(Br)s2)cc1 | -70% |
| CCNC(=O)c1ccccc1NC(=O)c1cccc(S(=O)(=O)N2CCOCC2)c1 | -71.5% |
| CCOC(=O)C1(CCCc2ccccc2)CCN(C(=O)CCn2cncn2)CC1 | -56.4% |
| O=C(c1cccs1)c1ccc(-c2cccs2)s1 | 1.57% |
| COc1ccc(CNC(=O)Cn2nc(Cc3cccnc3)c3ccccc3c2=O)cc1 | -43.3% |
| CCC1(C)Cc2c(sc3nc(SC)n(Cc4ccccc4)c(=O)c23)CO1 (centres unmarked) | 6.63% |
| CCOc1ccccc1C(C(=O)NCCOC)N(CCOC)C(=O)Cn1nnc2ccccc21 (centres unmarked) | 18.5% |
| Cc1cccc(OCCCC(=O)NCc2ccco2)c1 | 2.27% |
| COC(=O)c1cc(S(=O)(=O)NCC2CCN(Cc3cccc(F)c3)CC2)c[nH]1 | -16.7% |
| CCOC(=O)CSc1nnc(Cc2ccccc2)n1-c1ccc(C)cc1 | -37.4% |
| COc1ccccc1CCNC(=O)C(=O)NCCC1CCCCN1S(=O)(=O)c1cccs1 (centres unmarked) | -6.92% |
| CCN(CC)C(=O)Cn1cc(C(=O)C(=O)N2CCN(c3ccc([N+](=O)[O-])cc3)CC2)c2ccccc21 | -65.8% |
| Cc1ccc(Cn2c(C(C)Nc3nc(-c4ccc(Cl)c([N+](=O)[O-])c4)cs3)nc3cc(C(F)(F)F)ccc32)cc1 (centres unmarked) | 5.46% |
| COc1ccccc1NC(=O)c1cc(C(=O)O)ccc1C(=O)O | 20.4% |

| SMILES | hERG current change (%, negative = inhibition) at 10uM |
| --- | --- |
| COc1cc2cc(CN(CCN3CCCC3)C(=O)Nc3ccc(F)cc3)c(=O)[nH]c2cc1OC | -7.92% |
| COc1ccc(NS(=O)(=O)c2cccc(C(=O)NCC3CCCO3)c2)cc1 (centres unmarked) | -0.415% |
| COc1ccc(OC)c(-c2c(=O)n(OCc3ccccc3Br)c3ccccc3[n+]2[O-])c1 | 11.5% |
| CC(=O)Nc1nc(C)c(-c2nc3ccc([N+](=O)[O-])cc3[nH]2)s1 | 13.9% |
| O=C(O)COCC(=O)NC1CCN(Cc2ccccc2)CC1 | 12.5% |
| COc1ccc(C(=O)C2CCCN(C(=O)c3cccs3)C2)cc1F (centres unmarked) | -8.95% |
| CCCn1c2c(c(O)c(C(=O)NC)c1=O)CCCC2 | -6.66% |
| S=C(NCCN1CCOCC1)Nc1ccc(Br)cc1 | 5.71% |
| Cc1ccc(C(=O)O/N=C/c2c(Cl)n(C)c3ccccc23)cc1 | 16.2% |
| O=C1CC2(CCCCC2)Oc2ccc(O)cc21 | -11.8% |
| CC(CNC(=O)Cn1ccc2cc(S(=O)(=O)N3CCCC3)ccc21)c1ccccc1 (centres unmarked) | -9.17% |
| Cc1ccc(NC(=O)Cn2cc(C=O)c3ccccc32)cc1 | 17.5% |
| COC(=O)c1ccc(N=C(c2ccccc2)c2c(O)n(C)c(=O)n(C)c2=O)cc1 | 6.79% |
| Cc1ccc(C(=O)N2CCN(c3ncnc4c(-c5ccccc5)nsc34)CC2)cc1 | 18.1% |
| O=c1nc2n(c3ccc([N+](=O)[O-])cc13)CCCCC2 | -15.4% |
| COc1ccc(NC(C)=O)cc1NC(=O)CN1CCN(c2ccccn2)CC1 | 10.3% |
| CN(C)C(=S)c1ccc2ccccc2n1 | 17.1% |
| COC(=O)c1cccc(C(=O)N2CCC(CO)(Cc3ccccc3Cl)CC2)c1 | -23.1% |
| COc1ccccc1CNC(=O)COc1ccc(C)nc1[N+](=O)[O-] | 18.3% |
| O=C(CCCCCNC(=O)N1CCn2c1nc1ccccc12)NCCc1ccccc1 | 9.42% |
| C=CCN(CC=C)C(=O)C(=O)c1ccn(-c2c(C)csc2C(=O)OC)c1 | -70.3% |
| C=Cn1ccnc1P(=S)(c1ccc(N(C)C)cc1)c1nccn1C=C | 3.93% |
| C=CCn1c(SCc2cccc(C#N)c2)nnc1-c1ccccc1O | -30.4% |
